Consider 11 compounds from PubChem BioAssay (NCATS).

Where “and” joins values, the source holds several entries; their conditions need not be identical. Equal entries are not always repeated. Inconclusive results are not listed. Calls of active or inactive are those of the source. Unless noted, calls come from the whole dose curve; as a rule, active = well fitted curve in the direction sought with a large enough effect; inconclusive = small, poorly fitted or top-dose-only effect, or another doubt; inactive = no such curve, though single readings can be large; an effect the other way counts as inactive or inconclusive.

A short description of experiment [1]: Cell Viability - LYMP2-023 (AID 975).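 Note: cellular ATP measured by luciferase luminescence as viability proxy; plate controls were DMSO only for no effect and 92 µM tetraoctylammonium bromide control for full effect; nearly all actives have a fitted effect of over 55% in size.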 Summed up:
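Concentration-dependent drop in intracellular ATP measures acute cytotoxicity in a human lymphoblastoid line treated for 24 hours in complete culture medium. AC50 values are taken from Hill-equation fits of qHTS data.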

A short description of experiment [2]: Cell Viability - LYMP2-025 (AID 976).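 Note: plate controls were DMSO only for no effect and tetraoctylammonium bromide control for full effect.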 The method in brief:
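In qHTS format, LYMP2-025 lymphoblastoid cells in complete culture medium received compound for 24 hr; ATP-based CellTiter-Glo signal gave viability, with AC50 derived by Hill equation.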

Experiment [3] can be described thus: Cell Viability - LYMP2-002 (AID 977).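 Note: compound exposure lasted 24 h at 37 °C; plate controls were DMSO only for no effect and 92 µM tetraoctylammonium bromide for full effect.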 The method in brief:
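Human lymphoblastoid LYMP2-002 cells, 2500 per well, exposed to compounds for 24 h at 37 C in complete medium; viability read as intracellular ATP by CellTiter-Glo luminescence, AC50 from Hill fits.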

A short description of experiment [4]: Cell Viability - LYMP2-006 (AID 978). Note: % is set by controls: 0 for no effect and ±100 for the full control effect; nearly all actives have a fitted effect of over 60% in size. The method in brief: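 Cells are seeded at 2500 per well and rested 5 hr at 37 C. Compounds are added across a concentration series for 24 hr at 37 C, after which ATP is quantified by luciferase luminescence.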
Experiment [5] can be described thus: Cell Viability - LYMP2-007 (AID 979).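 Note: cells exposed to compound for 24 h before reading; 0% = DMSO only and the negative end = 92 µM tetraoctylammonium bromide; nearly all actives have a fitted effect of over 60% in size.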 The method in brief:
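Acute toxicity is scored as a concentration-dependent fall in intracellular ATP in human lymphoblastoid cells treated 24 hr at 37 C, measured by luciferase luminescence; Hill-equation modelling yields AC50.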

The nature of experiment [6]: Cell Viability - LYMP2-008 (AID 980). Note: % is set by controls: 0 for no effect and ±100 for the full control effect; nearly all actives have a fitted effect of over 60% in size. Summed up: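 Acute cytotoxicity is scored as concentration-dependent loss of cellular ATP in a human lymphoblastoid line after 24 hr treatment at 37 C. ATP is quantified by luciferase luminescence.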
The nature of experiment [7]: Cell Viability - LYMP2-012 (AID 982).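 Note: cellular ATP by luciferase luminescence where a drop means cytotoxicity; cells exposed to compound for one day before reading; 0% = DMSO only and full loss = 92 µM tetraoctylammonium bromide; nearly all actives have a fitted effect of over 55% in size.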
The nature of experiment [8]: Cell Viability - LYMP2-014 (AID 983).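 Note: plate controls were DMSO only for no effect and 92 µM tetraoctylammonium bromide for full effect; nearly all actives have a fitted effect of over 50% in size.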 Summed up:
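Decrease in intracellular ATP after 24 hr treatment at 37 C, measured by luciferase luminescence, indicated cytotoxicity. Concentration-response data were fitted with the standard Hill equation to give AC50.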

Experiment [9] is described as follows: Cell Viability - LYMP2-016 (AID 984). Note: % is set by controls: 0 for no effect and ±100 for the full control effect; nearly all actives have a fitted effect of over 55% in size. Summed up: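 Cells were seeded at 2500 per well and rested 5 hr before a 24 hr compound exposure at 37 C. Viability was then gauged as cellular ATP by luciferase luminescence, with AC50 values fitted to the Hill equation.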
Experiment [10] can be described thus: Cell Viability - LYMP2-018 (AID 985).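 Note: plate controls were DMSO only for no effect and tetraoctylammonium bromide at 92 µM for full effect; nearly all actives have a fitted effect of over 50% in size.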 Summed up:
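Acute cytotoxicity is scored as a concentration-dependent drop in intracellular ATP after 24 hr exposure of the lymphoblastoid line in complete culture medium, measured by luciferase luminescence. Potency is expressed as AC50 from Hill modelling.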

Experiment [11] can be described thus: Cell Viability - LYMP2-022 (AID 987).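 Note: 0% = DMSO alone and full effect = tetraoctylammonium bromide at 92 µM; nearly all actives have a fitted effect of over 55% in size.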 The method in brief:
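Acute toxicity in a human lymphoblastoid line is scored as decreased intracellular ATP after 24 hr compound treatment at 37 C. ATP is measured by CellTiter-Glo luminescence; curves are fitted with the Hill equation to give AC50.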

The nature of experiment [12]: Cell Viability - LYMP2-024 (AID 988).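 Note: plate controls were DMSO only for no effect and 92 µM tetraoctylammonium bromide for full effect; nearly all actives have a fitted effect of over 60% in size.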 The method in brief:
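Acute toxicity is measured as concentration-dependent loss of intracellular ATP in a human lymphoblastoid line treated 24 hours at 37 C. Luciferase luminescence quantifies ATP; AC50 values come from standard Hill-equation modelling.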

Experiment [13] can be described thus: Cell Viability - LYMP2-026 (AID 989). Note: % is set by controls: 0 for no effect and ±100 for the full control effect; nearly all actives have a fitted effect of over 50% in size. Summed up:
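Concentration-dependent loss of intracellular ATP in human lymphoblastoid cells after 24 hr at 37 C, quantified by luciferase luminescence. AC50 derived from standard Hill equation.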

The target of experiment [14] is Alpha-galactosidase A (Homo sapiens) (UniProt P06280). Nature of the experiment: Counterscreen for Glucocerebrosidase Inhibitors: qHTS Assay for Human alpha-Galactosidase at pH 4.5 (AID 992). Note: 0% is about no effect. Summed up: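 Concentration-response curves (0.7 nM to 77 uM final) were modeled with the Hill equation to give AC50. Reactions: 2 nM enzyme, 80 uM fluorogenic alpha-galactoside, pH 4.5 citric acid buffer, 20 min, room temperature.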
Background: The purpose of a counterscreen is to sort out artefacts and off-target activity.

Experiment [15] is described as follows: Cell Viability - LYMP1-002 - Assay at 24 hr (AID 993). Note: % is set by controls: 0 for no effect and ±100 for the full control effect. Summed up: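 qHTS, LYMP1-002 lymphoblastoid, 24 h cpd, 37 C, CellTiter-Glo ATP luminescence; AC50 via Hill eq.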
Experiment [16] in a line: Cell Viability - LYMP1-002 - Assay at 40 hr (AID 994). Summed up: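 Viability in the human lymphoblastoid line was measured as intracellular ATP via CellTiter-Glo after 40 hr compound exposure. Tetraoctylammonium bromide served as positive control.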
Experiment [17] is described as follows: Cell Viability - LYMP2-010 (AID 981). The method in brief: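 Acute toxicity is scored as a concentration-dependent loss of cellular ATP in human lymphoblastoid cells after 24 hr compound exposure in complete medium. Tetraoctylammonium bromide is the positive control.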
Experiment [18] in a line: Cell Viability - LYMP2-020 (AID 986). The method in brief:
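Acute cytotoxicity in a human lymphoblastoid line is scored as a concentration-dependent fall in cellular ATP after 24 hr at 37 C in complete medium. The positive control is tetraoctylammonium bromide, and potency is given as Hill-fit AC50.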

A short description of experiment [19]: qHTS Assay for Lipid Storage Modulators (AID 1519; calls by dose curve; for activity change, negative = inhibition: % is set by controls: 0 for no effect and ±100 for the full control effect). The conditions noted are these: Drosophila S3 cells, BODIPY lipid droplet/cell ratio, laser cytometry, cells loaded with oleic acid; for activity change, negative = inhibition: at 57.5 µM (top of the series). Summed up:
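Cells seeded at 5,000 per well were treated with compounds over a concentration series and loaded with oleic acid (400 uM, as added). Lipid droplet fluorescence (488 nm excitation, 500-530 nm channel) was read by laser-scanning cytometry and normalized to 20 uM Triacsin C.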
A general note: Quantitative high-throughput screening tests each substance at several concentrations.

The mark [20] stands for this setting: measured here: cell count channel max response.
Setting [21] is: measured here: lipid channel max response.

Chain of Alpha-galactosidase A (Homo sapiens) (P06280 whole entry, looked up): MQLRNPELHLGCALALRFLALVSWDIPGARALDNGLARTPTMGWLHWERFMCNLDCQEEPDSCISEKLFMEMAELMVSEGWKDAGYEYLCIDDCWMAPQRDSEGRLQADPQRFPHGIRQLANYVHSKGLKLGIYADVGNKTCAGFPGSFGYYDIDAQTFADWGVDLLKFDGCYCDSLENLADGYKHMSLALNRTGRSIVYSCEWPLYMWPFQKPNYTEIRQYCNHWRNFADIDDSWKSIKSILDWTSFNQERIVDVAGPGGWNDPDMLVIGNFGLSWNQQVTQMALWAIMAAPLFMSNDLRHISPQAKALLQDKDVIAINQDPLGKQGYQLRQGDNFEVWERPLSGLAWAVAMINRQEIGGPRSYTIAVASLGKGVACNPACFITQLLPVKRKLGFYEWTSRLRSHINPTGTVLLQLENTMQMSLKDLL

`NC(N)=NC(=O)c1nc(Cl)c(N)nc1N`: the call in [1], in [2], in experiment [3], in [4], in [5] and in experiment [6] was inactive. Moreover, the call in experiment [7], in experiment [8], in [9], in experiment [10], in experiment [11] and in [12] was inactive. The call in experiment [13], in experiment [14], in experiment [15] and in [16] was inactive.

On to `O=c1[nH]cnc2[nH]ncc12`, for which the compound was classed as inactive in [1], in [3], in experiment [4], in [5], in experiment [6] and in experiment [7]. For the same compound, the compound was called inactive in experiment [8], in [9], in experiment [10], in experiment [18], in [11] and in [12]. For the same compound, the compound was classed as inactive in experiment [13], in [14], in experiment [15] and in [16]. Further, the Potency result in experiment [17] was “inactive”. The activity change, negative = inhibition in experiment [19] is 3.88% (inactive) and -0.195% (inactive). Further, the max response in [19] (setting [20]) is 3.2% and 58%; in experiment [19] (setting [21]), 12.9% and 60.4%.

Take `CC(C[N+](C)(C)C)OC(N)=O` (stereo unspecified): in [19], the activity change, negative = inhibition was 0.608% (inactive). Moreover, the max response in experiment [19] (setting [20]) was -11.2%; in experiment [19] (setting [21]), -6.21%.

Turning to `Cc1[nH]c(=O)c(C#N)cc1-c1ccc2nccn2c1`, the compound was classed as inactive in experiment [14]. Moreover, the activity change, negative = inhibition in [19] is -1.62% (inactive). Further, the results for the max response in [19] (setting [20]) and in experiment [19] (setting [21]) were 25.3% and 21.7%, respectively.

With `CNC[C@H](O)c1cccc(O)c1`, in [14], the result was inactive. The activity change, negative = inhibition in [19] is 0.239% (inactive). The max response in [19] (setting [20]) was 20.5%; in experiment [19] (setting [21]), 21.2%.

As for `O=c1n(CCCN2CCN(c3cccc(Cl)c3)CC2)nc2ccccn12`, in [14], the compound was called inactive. In addition, the activity change, negative = inhibition in experiment [19] is 10.8% (inactive) and -2.4% (inactive). For the same compound, the max response in experiment [19] (setting [20]) was 20.6% and -14.9%; in [19] (setting [21]), 37% and -15.6%.

As for `C[C@]12CCC(=O)C=C1CC[C@@H]1[C@@H]2[C@@H](O)C[C@@]2(C)[C@H]1CC[C@]2(O)C(=O)CO`, in [14], the call was inactive.

Take `O=NN(CCCl)C(=O)NCCCl`: the call in experiment [14] was inactive. Besides, the activity change, negative = inhibition in experiment [19] is -2.32% (inactive). In addition, the figures for the max response in experiment [19] (setting [20]) and in experiment [19] (setting [21]) were -3.08% and -6.13%, respectively.

For the compound `CCCC(CCC)C(=O)O`, the compound was called inactive in [1], in [2], in [3], in experiment [4], in experiment [5] and in [6]. In addition, the outcome in [7], in [8], in experiment [9], in experiment [10], in experiment [18] and in [11] was inactive. For the same compound, the outcome in experiment [12], in experiment [13], in [14], in [15] and in [16] was inactive. In addition, the Potency entry in [17] was “inactive”. The activity change, negative = inhibition in experiment [19] is 7.45% (inactive). The values for the max response in experiment [19] (setting [20]) and in [19] (setting [21]) were 23.9% and 36.2%, respectively.

`CCCc1nn(C)c2c(=O)[nH]c(-c3cc(S(=O)(=O)N4CCN(C)CC4)ccc3OCC)nc12`: the activity change, negative = inhibition in experiment [19] is 9.83% (inactive). Moreover, the max response in [19] (setting [20]) amounted to 12.2%; in [19] (setting [21]), 27.6%.

In the case of `OC(CN1CCC(Cc2ccc(F)cc2)CC1)c1ccc(Cl)cc1` (stereo unspecified), the result in [14] was inactive.
